# From the supplement of paper PMC6555819
# What was measured:
# Experiment in all cases: PBM binding z-score (relative to random genomic background probes); higher = stronger binding; sequences stand for … in GC…GCGATTGACAGCGTAGAATGAAGG
# [1] = system: FXR:RXRa (NR concentration 270 nM, RXRa partner concentration 90 nM)
# How it was run: (§1)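 Custom Agilent 4×180K protein-binding microarrays carried double-stranded probes, each with a 34-nt variable region. These regions held direct-repeat seeds, single-nucleotide variants, half-site ablations and random human genomic background sequences. Ligand-free nuclear receptor dimers were incubated on the arrays for 1 h, antibodies against each partner (one per run) detected binding, and scanned fluorescence was regression-normalized. Binding z-scores take the random background probes as reference.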
# [2] = system: LXRa:RXRa (NR concentration 270 nM, RXRa partner concentration 90 nM)
# How it was run: as §1
# [3] = system: LXRa homodimer (NR concentration 270 nM)
# How it was run: as §1
# [4] = system: LXRb:RXRa (NR concentration 270 nM, RXRa partner concentration 90 nM)
# How it was run: as §1
# [5] = system: LXRb homodimer (NR concentration 270 nM)
# How it was run: as §1
# [6] = system: PPARa:RXRa (NR concentration 270 nM, RXRa partner concentration 90 nM)
# How it was run: as §1
# [7] = system: PPARg:RXRa (NR concentration 180 nM, RXRa partner concentration 90 nM)
# How it was run: as §1
# [8] = system: PPARg:RXRa 270nM:90nM, anti-RXR (NR concentration 270 nM, RXRa partner concentration 90 nM)
# How it was run: as §1
# [9] = system: PPARg:RXRa 30nM:10nM, anti-RXR (NR concentration 30 nM, RXRa partner concentration 10 nM)
# How it was run: as §1
# [10] = system: PPARg:RXRa 90nM:30nM, anti-RXR (NR concentration 90 nM, RXRa partner concentration 30 nM)
# How it was run: as §1
# [11] = system: PPARg:RXRa DBDmut IVT, anti-RXR (DBD mutation: RXRa K156A/R161A, NR concentration 270 nM, RXRa partner concentration 90 nM)
# How it was run: as §1
# [12] = system: PPARg:RXRa IVT, anti-PPARg (NR concentration 270 nM, RXRa partner concentration 90 nM)
# How it was run: as §1
# [13] = system: PPARg DBDmut:RXRa IVT, anti-PPARg (DBD mutation: PPARg1 K132A/R137A, NR concentration 270 nM, RXRa partner concentration 90 nM)
# How it was run: as §1
# [14] = system: PPARg DBDmut IVT, anti-PPARg (DBD mutation: PPARg1 K132A/R137A, NR concentration 270 nM)
# How it was run: as §1
# [15] = system: PPARg homodimer (NR concentration 180 nM)
# How it was run: as §1
# [16] = system: PXR:RXRa (NR concentration 270 nM, RXRa partner concentration 90 nM)
# How it was run: as §1
# [17] = system: PXR homodimer (NR concentration 270 nM)
# How it was run: as §1
# [18] = system: RARa:RXR (NR concentration 270 nM, RXRa partner concentration 90 nM)
# How it was run: as §1
# [19] = system: RARa homodimer (NR concentration 270 nM)
# How it was run: as §1
# [20] = system: RARb:RXRa (NR concentration 270 nM, RXRa partner concentration 90 nM)
# How it was run: as §1
Sequence,PBM binding z-score [1],PBM binding z-score [2],PBM binding z-score [3],PBM binding z-score [4],PBM binding z-score [5],PBM binding z-score [6],PBM binding z-score [7],PBM binding z-score [8],PBM binding z-score [9],PBM binding z-score [10],PBM binding z-score [11],PBM binding z-score [12],PBM binding z-score [13],PBM binding z-score [14],PBM binding z-score [15],PBM binding z-score [16],PBM binding z-score [17],PBM binding z-score [18],PBM binding z-score [19],PBM binding z-score [20]
GCTTGTAGATCAAGGTTAAGAGAGACTAAGCTAA,-0.00904,0.508,-0.353,0.119,-0.894,1.36,0.796,2.03,0.342,1.44,1.35,1.01,0.118,-0.183,0.193,0.187,-0.0843,0.668,-0.213,0.688
CCTAGTTGGTCGGGAGGTCACACACCGGATATGA,3.79,3.32,2.67,3.48,1.04,3.89,2.12,2.73,0.776,2.07,-0.134,1.89,0.253,0.694,3.59,4.29,2.4,4.55,2.58,3.47
TCTTGTAGATCAGCAGGTTAAGAAGGCTGGCCAA,0.433,0.344,-0.0872,0.367,-0.714,0.674,-0.387,1.6,2.59,2.41,1.84,0.182,-0.501,-0.862,0.413,0.183,-0.311,0.64,-0.641,0.214
CGAACTAGGTCAGAACAGGACAATGAAGGATGAT,1.42,1.2,0.0697,0.618,-0.134,3.06,5.27,4.32,1.93,3.26,6.72,7.28,2.05,0.683,0.602,1.23,0.343,0.703,0.399,2.98
CGAACTAGGTCATCCAGGACATTGAATACATTGA,4.43,2.87,1.02,2.52,0.159,5.11,7.97,6.57,4.02,5.68,8.08,8.47,4.18,1.44,2.2,2.71,3.75,2.82,1.01,3.92
ATATGTAGGTTACATCCGGGACATTCAGGCTATG,0.396,2.2,0.343,1.11,0.574,3.44,5.41,4.47,1.95,3.37,7.57,7.46,4.54,2.06,1.33,0.599,0.5,0.964,0.969,1.08
GCGACTGGGGCAAAGCAGGTTACCGTAAGGTTGG,-0.0896,0.23,-0.658,0.135,-1.45,1.51,0.866,1.45,-0.363,0.645,4.2,3.74,-0.21,-0.572,0.239,0.503,-0.648,1.73,-1.1,0.922
GCGACTGGGGCAAAGCACGTTACCATAAGGTTGG,-0.454,-0.482,-0.763,-0.305,-0.971,0.875,1.7,2.21,0.24,1.62,4.44,3.18,0.131,-0.127,0.0548,-0.54,-0.386,-0.0632,-0.156,0.573
CGTCCAAGATCAGCAGGTCAGTGAAAGCGACGTG,0.239,0.32,0.0834,0.195,-0.306,0.671,0.0765,0.227,-0.568,-0.405,0.000191,-0.104,-0.863,-0.238,0.712,0.136,-0.221,0.583,-0.407,1.97
TCTTGTAGATGAGCAGGTTAAGAAAGCTGGCCAA,-0.174,-0.248,-0.441,-0.166,-1.02,0.327,-0.56,0.706,1.86,1.32,0.934,-0.183,-0.514,0.12,0.00499,0.02,-0.92,0.211,-0.441,-0.439
AGAATGAGGTTACGATCAGGGAAACAGAATACAT,1.98,1.94,-0.122,1.75,-0.632,3.9,2.97,2.65,1.2,2.18,3.35,3.6,1.79,0.837,0.684,1.19,0.235,1.92,0.462,2.16
CCGATTGGGGCAAGGTTACCATAACGCACAGCCA,0.189,0.481,-0.246,0.649,-1.05,1.28,1.44,1.49,0.0472,0.943,1.32,1.29,-0.839,-0.45,0.0331,0.36,-0.458,0.793,-0.365,1.67
CGAACTAGGTTATTGACAGGACAGTGAATAGTAA,0.276,0.886,0.37,0.406,-0.0993,2.09,2.41,2.12,0.574,1.47,5.85,5.11,0.805,0.514,0.855,0.198,0.237,0.554,0.372,0.837
TCTCCGAGGACACGAAGGTCAGAGCTTTCCAGAG,1.91,0.842,0.15,0.919,-0.353,2.09,0.489,1.61,2.34,2,1.19,1.32,-0.386,-0.524,1.23,2.1,1.31,2.06,-0.358,3.54
GGCACGAGGGCATTCGAGTTGATAGCATGGCGAT,1.22,1.79,-0.515,0.139,-1.26,0.942,0.663,0.216,-0.477,-0.229,1.63,0.977,-1.13,-1.45,-0.356,3.77,1.72,0.606,-0.627,1.95
CCTTACGGGTCACTCCGGGTTATAGCATCGGAGT,5.38,6.79,0.448,4.31,0.169,4.62,3.58,4.18,1.34,3.26,1.96,3.06,0.27,-0.00571,1.92,4.6,-0.199,3.88,0.188,3.37
AATACAGGGTCATCGTAGGCCAGAGTCCGCACAG,7.16,6.35,2.6,4.52,1.21,5.96,6.83,5.83,2.39,4.51,2.98,4.32,0.922,0.82,2.39,4.96,0.483,4.93,0.764,4.45
CCGACTGGGGCAGAAAGGTTACCACACCATCCGG,0.286,0.428,0.0458,0.833,-1.17,2.21,1.74,2.66,0.555,2.13,1.83,1.76,-0.724,-0.799,0.71,0.929,-0.219,1.85,0.0999,1.92
TTACCAAGGTGAGCTGACGTCGTTGATCCAACTC,-0.0042,-0.397,-0.855,-0.446,-0.946,0.149,0.0549,0.41,-0.0176,-0.026,0.771,1.43,-0.733,-0.641,-0.886,-0.363,-0.913,-0.1,-1.03,0.866
ACTTACGGGTCAACGAGGTTATAGGACGCGTATA,5.95,5.07,0.89,4.43,0.538,5.78,5.7,5.53,2.04,4.25,3.03,4.18,1.47,0.791,2,5.08,2.36,5,1.18,4.41
TCATATATGTAAAAGGTGAAAGTCGGTGTGGTAA,0.511,1.25,-0.0169,1.75,0.0133,3.72,5.15,6.15,5.45,7,2.46,2.83,0.873,0.794,1.98,1.21,-0.143,1.85,1.14,1.9
GCTGCTAGGTCAGGTTGGTCATCTAACGGGTACG,1.59,1.01,0.226,0.755,0.00509,1.45,0.55,1.02,-0.203,0.295,2.9,2.41,-0.672,-0.462,0.986,0.706,-0.262,1.02,-0.199,3.29
AGTCAAAGTTCAGGACGAGGTAACGTACAGCACG,4.02,3.94,1.42,1.7,0.128,3.3,4.64,4.76,2.19,3.73,-0.265,2.01,0.413,0.297,1.59,2.95,0.808,3.01,0.256,4.18
ATCTCTAGGTAACAAGTCCAGTGAAAGAGAGGAC,0.652,0.256,0.362,0.148,0.685,0.632,1.2,1.71,0.317,1.45,3.01,2.6,0.767,1.29,0.367,0.433,0.215,0.195,0.924,0.473
TAGCCTTGGTCATTGGGCCAGTATAGTACGCATC,-0.646,-0.599,-0.698,-0.456,-0.537,-0.217,0.338,0.117,-0.34,-0.429,-0.486,0.545,-0.509,-0.603,-0.625,-0.515,-0.596,-0.324,-0.586,0.69
CATACAGCGTCAGCTAGGCCAGAGTAGGGACGGC,-0.554,-0.839,-0.547,-1.42,-0.647,-1.05,0.332,-0.936,-0.344,-0.884,-0.164,-0.272,-0.28,0.0344,-0.557,-1.3,-0.659,-0.799,-0.655,-0.287
GCAGACAGGTGAAACGTAGGTAACTCAGGGTGGC,-0.116,0.0027,-0.589,-0.409,-0.785,0.799,0.792,0.526,-0.444,-0.0243,1.69,0.679,-0.482,-0.518,-0.211,-0.374,-0.933,0.315,-0.166,0.76
TGAATGAGGGTAAAGATCAGGGAACGTGGCGTCG,0.332,0.35,-0.456,-0.0766,0.875,2.98,4.39,5.94,4.5,6.32,2.27,3.04,0.811,1.2,1.24,-0.131,-0.487,0.239,0.383,0.817
